Assay outcomes: PubChem BioAssay, Broad Institute
Tg IFNy HTS – T. gondii growth inhibition under IFN-gamma | activity change, negative = inhibition, % (test concentration not listed) | Toxoplasma gondii growth in IFN-gamma-treated host cells; stronger effect = lower value | 69,000 compounds, 3.8% hits; in the data active means activity change below about -70%, passing the limit was not always enough;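 further: host cells are HeLa cells infected with Toxoplasma gondii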
An asterisk follows results filed as active; i = inactive. This is one part of a sample in which hits are shown more often than they occur.

SMILES | Tg IFNy HTS
C[C@@H]1CC=CC[C@H](c2ccc3c(c2)OCO3)NC(=O)[C@H](C)N(C)C(=O)c2ccccc2O1 (mixture of isomers) | -46
CNC(=O)C1(Cc2ccccc2-c2ccccc2)CCN(C(=O)Cc2nnc(N)s2)C1 (stereo not drawn) | 1
CC(C)CNC(=O)C1=NOC2(CCN(Cc3ccc(C(C)C)cc3)C2)C1 (stereo not drawn) | -82*
CC(=O)[C@@]1(O)CCC2C3CCC4=CC(=O)CC[C@]4(C)C3CC[C@@]21C (stereo partly drawn) | -11
Cc1ccc(CN2CCCC3(COCCN(c4cnccn4)C3)C2)s1 (stereo not drawn) | -94*
CSc1ccc(C(=O)C2CCCN(Cc3cc(=O)c4ccccc4[nH]3)C2)cc1 (stereo not drawn) | 14
COCCNc1c(C(=O)OC)c(=O)[nH]c2c(Cl)cccc12 | 11
CC(C)CCN1C2(CCN(Cc3nccs3)C2)c2ccccc2S1(=O)=O (stereo not drawn) | -96*
COc1cccc(OC)c1C(=O)NCCc1sc(-c2cccc(F)c2)nc1C | 69
CCOc1ccc(C(=O)NC2CCN(S(=O)(=O)c3ccccc3)CC2)cc1 | -84*
CC(=O)Nc1ccccc1 | -14
COc1cc2c(cc1OC)C(Cc1ccc(O)cc1)N(C)CC2 (stereo not drawn) | 6
CCCC#Cc1ccc2c(c1)O[C@H](CN(C)Cc1ccccn1)[C@@H](C)CN([C@H](C)CO)S2(=O)=O | -29
Cn1cccc1C(=O)N1CCc2c(CN3CCCC3)n[nH]c2C1 | 6
CCn1c(C2CCCN(Cc3cccn3-c3ccccn3)C2)n[nH]c1=O (stereo not drawn) | 13
Cc1cc(F)ccc1NC(=O)Cn1c(=O)cc(-c2nc(C(C)C)no2)c2ccccc21 | 54
CC(=O)Nc1ccc(NC(=O)Cn2c(=O)ccc3cc(S(=O)(=O)N4CCC(C)CC4)ccc32)cc1 | 63
CCc1ccc(S(=O)(=O)NCCc2sc(-c3ccccc3)nc2C)s1 | 84
O=C(NCCc1csc(-c2cccc(F)c2)n1)c1cccc(F)c1 | -59
COCCn1c2c(ccc1=O)CC(NC(=O)c1cccn1C)CC2 (stereo not drawn) | 3
Cn1cc(-c2ccccc2)c(C(F)(F)F)n1 | -13
CN1CC(=O)N(c2ccccc2)CC12CCN(Cc1nccs1)C2 (stereo not drawn) | 77
CCCCS(=O)(=O)N1CCC2(CC2C(=O)N(C)Cc2ccccn2)C1 (stereo not drawn) | 114
COC1CC2(CCN(C(=O)c3cnccn3)CC2)C1 | 130
O=C(Nc1ccc2c(c1)OCCO2)c1ccc2nsnc2c1 | i
SMILES | Tg IFNy HTS
CCCc1nc(C)cc(-c2ccc(OC)nc2)n1 | 18
CN1C(=O)CCC2C1CCN2C(=O)c1ccc2[nH]ccc2c1 (stereo not drawn) | -97*
CN(C)S(=O)(=O)c1ccc2c(c1)cc(C(=O)NCCc1ccccc1)n2Cc1ccncc1 | 69
O=C(C1CCN(c2cncnc2N2CCOCC2)CC1)N1CCC(N2CCCCC2)CC1 | 56
O=C(c1ccco1)N1CCc2c([nH]c3ccccc23)C1c1ccc(Cl)cc1 (stereo not drawn) | -88*
Cc1oc(-c2ccc(C(=O)N(C)Cc3ccccc3)cc2)nc1CN1CCN(c2ccccc2)CC1 | -94*
O=c1cc(O)c2c(=O)n(-c3ccccc3)c(-c3ccccc3)cc2o1 | -100*
O=C(Nc1ccn(Cc2ccc(Cl)cc2Cl)n1)c1ccco1 | -46
O=c1[nH]c(SCc2c(Cl)cccc2Cl)nc2ccnn12 | 68
CCOc1ccc(-c2nc(CN(c3ccc(OC)cc3)S(=O)(=O)c3ccc(C)cc3)c(C)o2)cc1 | -38
CC(=O)Nc1ccc(S(=O)(=O)Nc2nc3ccccc3nc2Nc2ccc(C)cc2)cc1 | -30
Cc1cc(C(=O)N2CCC(c3cc4c(ncn4C)c(NCC4CC4)n3)CC2)ccc1Cl | -85*
COc1ccccc1-c1nc(CN(c2ccccc2OC)S(=O)(=O)c2ccccc2C)c(C)o1 | -55
O=C(c1cc2cccnc2n(Cc2ccc(F)cc2)c1=O)N1CCN(Cc2ccccc2)CC1 | -30
Cc1[nH]n2c(=O)c3c(nc2c1-c1cccs1)CCC3 | -11
CCC(=O)N1CC2(CCN(Cc3ccc(Cl)cc3)CC2)c2c(n(C)c3cc(OC)ccc23)[C@H]1CO | -40
COc1cncc(-c2ccc(F)c(CO)c2)c1 | -2
Cc1ccc2c(c1)NC1(CCN(C(=O)c3cccc(F)c3)CC1)c1cccn1-2 | 49
CC(C)c1ccc(-c2nccn2CCn2cccn2)cc1 | 7
Cc1oncc1C(=O)N1CCO[C@@H]2[C@H]1CC[C@H]2Oc1ccccn1 | 6
Cc1ccc2oc(C(=O)NCc3cc(=O)[nH]c(-c4ccncc4)n3)cc2c1 | 36
COc1ccc(S(=O)(=O)N2CCC(c3n[nH]c(=O)cc3-c3cc(C)no3)CC2)cc1 | -21
O=C(CN=C1NS(=O)(=O)c2ccccc21)NC1CC(=O)N(c2ccc(F)cc2)C1 (stereo not drawn) | 3
CCC/C=C/c1cncc(C(=O)N2CCOCC2)n1 | 3
FC(F)(F)c1ccc(-c2nnc(-c3ccc4c(c3)OCO4)o2)cc1 | -54
SMILES | Tg IFNy HTS
CCCN1C(=O)CCc2cc(NC(=O)c3cc(F)cc(F)c3)ccc21 | -52
CC(=O)OC1CCC2C3CCc4cc(O)ccc4C3CCC12C (stereo not drawn) | -28
O=C(Nc1cccc(C(F)(F)F)c1)N1CCSCC1 | -29
COc1ccc2[nH]c(C(=O)NC(C)c3ccc4c(c3)CCCO4)c(NC(C)=O)c2c1 (stereo not drawn) | 15
C[C@@H]1CN([C@H](C)CO)C(=O)CCCn2nncc2CO[C@H]1CN(C)CC1CCCCC1 | -99*
O=c1[nH]c2ccc(Cl)cc2c(O)c1-c1nc(-c2cccc(F)c2)no1 | 88
c1ccc(-c2ccc3c(n2)CCc2ccccc2-3)cc1 | 225
CC(C)CN1C(=O)CCc2cc(NS(=O)(=O)c3ccccc3)ccc21 | -50
Cc1ccc2nc(-c3ccc(Cl)c(C)c3)cn2c1 | -97*
Cn1c(=O)c(-c2nc(-c3cccc(F)c3)no2)c(O)c2cc(F)ccc21 | -31
CCN1c2cc(C)ccc2-n2cccc2C12CCN(C(=O)Nc1cccc(SC)c1)CC2 | -87*
COc1ccc(OC)c(-c2cc(C(N)=O)ccc2C)c1 | -76*
O=C1CCCN1CCC1CCCCN1C(=O)NCCc1ccc(F)cc1 (stereo not drawn) | 12
O=C(Cn1c(=O)cc(C(=O)N2CCCCC2)c2ccccc21)Nc1cccc(Cl)c1 | -20
CCN1CCOCC2(CCCN(C(=O)Cc3ccsc3)C2)C1 (stereo not drawn) | -80*
CCNc1ncc(CN(C)Cc2cccc3ncccc23)cn1 | -30
CCn1cc(-c2c(-c3ccccc3)ncn2Cc2c(C)noc2C)cn1 | 0
COc1ccc(Cl)cc1NC(=O)Cn1ncc2c(N3CCCC3)ncnc21 | -81*
O=C(Nc1cccc(C(F)(F)F)c1)N1CCC2(CC1)Nc1ccccc1-n1cccc12 | 474
CCc1c(C)[nH]n2c(=O)cc(COc3ccccc3)nc12 | -12
O=C(CCSc1ccc(C(F)(F)F)cc1)c1ccco1 | -28
C[C@@H]1CC=CC[C@@H](c2cccc(Cl)c2)NC(=O)[C@@H](Cc2ccccc2)N(C)C(=O)c2ccccc2O1 (mixture of isomers) | -63
CCN(Cc1cccc(S(=O)(=O)O)c1)c1cccc(C(=C2C=CC(=[N+](CC)Cc3cccc(S(=O)(=O)O)c3)C=C2)c2ccc(O)cc2S(=O)(=O)O)c1 | -42
Cc1cc(F)ccc1NC(=O)c1c(O)c2cccnc2n(-c2cccc(F)c2)c1=O | -91*
O=C(c1cccc(F)c1)N1CCc2c([nH]c3ccccc23)C1c1cccnc1 (stereo not drawn) | -96*
COc1cc(OC)cc(-c2nccn2[C@@H](C)CO)c1 | 57
